Results: the supplement of paper PMC11001985
Unmarked numbers belong to inactive results.

compound: C#CCNC(=O)CCSSCCC(=O)NCCc1ccc(C=O)c(C=O)c1; assay: lysine labeling ratio R10:1 (500 µM / 50 µM probe), SILAC-ABPP in living cells; higher = lower intrinsic lysine reactivity toward the probe, active = 2 or less; details: HeLa; probe concentrations 500 vs 50 µM
Outline: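 The two probe levels, 50 µM and 500 µM, of an alkyne-tagged, disulfide-linked lysine probe were applied to living light and heavy SILAC HeLa cells in PBS at room temperature, and the labels were run in both forward and reverse orientation. Mixed lysates underwent biotin-azide click chemistry, trypsin digestion, neutravidin capture, DTT release and alkylation before LC-MS/MS on a TIMS-TOF Pro. R is the filtered median high-probe/low-probe MS1 peptide ratio for each lysine, summarised as the median over forward and reverse replicates. Nothing above 20 is reported; such values are set to 20.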

Chain of UniProt Q07954 (Q07954 whole entry): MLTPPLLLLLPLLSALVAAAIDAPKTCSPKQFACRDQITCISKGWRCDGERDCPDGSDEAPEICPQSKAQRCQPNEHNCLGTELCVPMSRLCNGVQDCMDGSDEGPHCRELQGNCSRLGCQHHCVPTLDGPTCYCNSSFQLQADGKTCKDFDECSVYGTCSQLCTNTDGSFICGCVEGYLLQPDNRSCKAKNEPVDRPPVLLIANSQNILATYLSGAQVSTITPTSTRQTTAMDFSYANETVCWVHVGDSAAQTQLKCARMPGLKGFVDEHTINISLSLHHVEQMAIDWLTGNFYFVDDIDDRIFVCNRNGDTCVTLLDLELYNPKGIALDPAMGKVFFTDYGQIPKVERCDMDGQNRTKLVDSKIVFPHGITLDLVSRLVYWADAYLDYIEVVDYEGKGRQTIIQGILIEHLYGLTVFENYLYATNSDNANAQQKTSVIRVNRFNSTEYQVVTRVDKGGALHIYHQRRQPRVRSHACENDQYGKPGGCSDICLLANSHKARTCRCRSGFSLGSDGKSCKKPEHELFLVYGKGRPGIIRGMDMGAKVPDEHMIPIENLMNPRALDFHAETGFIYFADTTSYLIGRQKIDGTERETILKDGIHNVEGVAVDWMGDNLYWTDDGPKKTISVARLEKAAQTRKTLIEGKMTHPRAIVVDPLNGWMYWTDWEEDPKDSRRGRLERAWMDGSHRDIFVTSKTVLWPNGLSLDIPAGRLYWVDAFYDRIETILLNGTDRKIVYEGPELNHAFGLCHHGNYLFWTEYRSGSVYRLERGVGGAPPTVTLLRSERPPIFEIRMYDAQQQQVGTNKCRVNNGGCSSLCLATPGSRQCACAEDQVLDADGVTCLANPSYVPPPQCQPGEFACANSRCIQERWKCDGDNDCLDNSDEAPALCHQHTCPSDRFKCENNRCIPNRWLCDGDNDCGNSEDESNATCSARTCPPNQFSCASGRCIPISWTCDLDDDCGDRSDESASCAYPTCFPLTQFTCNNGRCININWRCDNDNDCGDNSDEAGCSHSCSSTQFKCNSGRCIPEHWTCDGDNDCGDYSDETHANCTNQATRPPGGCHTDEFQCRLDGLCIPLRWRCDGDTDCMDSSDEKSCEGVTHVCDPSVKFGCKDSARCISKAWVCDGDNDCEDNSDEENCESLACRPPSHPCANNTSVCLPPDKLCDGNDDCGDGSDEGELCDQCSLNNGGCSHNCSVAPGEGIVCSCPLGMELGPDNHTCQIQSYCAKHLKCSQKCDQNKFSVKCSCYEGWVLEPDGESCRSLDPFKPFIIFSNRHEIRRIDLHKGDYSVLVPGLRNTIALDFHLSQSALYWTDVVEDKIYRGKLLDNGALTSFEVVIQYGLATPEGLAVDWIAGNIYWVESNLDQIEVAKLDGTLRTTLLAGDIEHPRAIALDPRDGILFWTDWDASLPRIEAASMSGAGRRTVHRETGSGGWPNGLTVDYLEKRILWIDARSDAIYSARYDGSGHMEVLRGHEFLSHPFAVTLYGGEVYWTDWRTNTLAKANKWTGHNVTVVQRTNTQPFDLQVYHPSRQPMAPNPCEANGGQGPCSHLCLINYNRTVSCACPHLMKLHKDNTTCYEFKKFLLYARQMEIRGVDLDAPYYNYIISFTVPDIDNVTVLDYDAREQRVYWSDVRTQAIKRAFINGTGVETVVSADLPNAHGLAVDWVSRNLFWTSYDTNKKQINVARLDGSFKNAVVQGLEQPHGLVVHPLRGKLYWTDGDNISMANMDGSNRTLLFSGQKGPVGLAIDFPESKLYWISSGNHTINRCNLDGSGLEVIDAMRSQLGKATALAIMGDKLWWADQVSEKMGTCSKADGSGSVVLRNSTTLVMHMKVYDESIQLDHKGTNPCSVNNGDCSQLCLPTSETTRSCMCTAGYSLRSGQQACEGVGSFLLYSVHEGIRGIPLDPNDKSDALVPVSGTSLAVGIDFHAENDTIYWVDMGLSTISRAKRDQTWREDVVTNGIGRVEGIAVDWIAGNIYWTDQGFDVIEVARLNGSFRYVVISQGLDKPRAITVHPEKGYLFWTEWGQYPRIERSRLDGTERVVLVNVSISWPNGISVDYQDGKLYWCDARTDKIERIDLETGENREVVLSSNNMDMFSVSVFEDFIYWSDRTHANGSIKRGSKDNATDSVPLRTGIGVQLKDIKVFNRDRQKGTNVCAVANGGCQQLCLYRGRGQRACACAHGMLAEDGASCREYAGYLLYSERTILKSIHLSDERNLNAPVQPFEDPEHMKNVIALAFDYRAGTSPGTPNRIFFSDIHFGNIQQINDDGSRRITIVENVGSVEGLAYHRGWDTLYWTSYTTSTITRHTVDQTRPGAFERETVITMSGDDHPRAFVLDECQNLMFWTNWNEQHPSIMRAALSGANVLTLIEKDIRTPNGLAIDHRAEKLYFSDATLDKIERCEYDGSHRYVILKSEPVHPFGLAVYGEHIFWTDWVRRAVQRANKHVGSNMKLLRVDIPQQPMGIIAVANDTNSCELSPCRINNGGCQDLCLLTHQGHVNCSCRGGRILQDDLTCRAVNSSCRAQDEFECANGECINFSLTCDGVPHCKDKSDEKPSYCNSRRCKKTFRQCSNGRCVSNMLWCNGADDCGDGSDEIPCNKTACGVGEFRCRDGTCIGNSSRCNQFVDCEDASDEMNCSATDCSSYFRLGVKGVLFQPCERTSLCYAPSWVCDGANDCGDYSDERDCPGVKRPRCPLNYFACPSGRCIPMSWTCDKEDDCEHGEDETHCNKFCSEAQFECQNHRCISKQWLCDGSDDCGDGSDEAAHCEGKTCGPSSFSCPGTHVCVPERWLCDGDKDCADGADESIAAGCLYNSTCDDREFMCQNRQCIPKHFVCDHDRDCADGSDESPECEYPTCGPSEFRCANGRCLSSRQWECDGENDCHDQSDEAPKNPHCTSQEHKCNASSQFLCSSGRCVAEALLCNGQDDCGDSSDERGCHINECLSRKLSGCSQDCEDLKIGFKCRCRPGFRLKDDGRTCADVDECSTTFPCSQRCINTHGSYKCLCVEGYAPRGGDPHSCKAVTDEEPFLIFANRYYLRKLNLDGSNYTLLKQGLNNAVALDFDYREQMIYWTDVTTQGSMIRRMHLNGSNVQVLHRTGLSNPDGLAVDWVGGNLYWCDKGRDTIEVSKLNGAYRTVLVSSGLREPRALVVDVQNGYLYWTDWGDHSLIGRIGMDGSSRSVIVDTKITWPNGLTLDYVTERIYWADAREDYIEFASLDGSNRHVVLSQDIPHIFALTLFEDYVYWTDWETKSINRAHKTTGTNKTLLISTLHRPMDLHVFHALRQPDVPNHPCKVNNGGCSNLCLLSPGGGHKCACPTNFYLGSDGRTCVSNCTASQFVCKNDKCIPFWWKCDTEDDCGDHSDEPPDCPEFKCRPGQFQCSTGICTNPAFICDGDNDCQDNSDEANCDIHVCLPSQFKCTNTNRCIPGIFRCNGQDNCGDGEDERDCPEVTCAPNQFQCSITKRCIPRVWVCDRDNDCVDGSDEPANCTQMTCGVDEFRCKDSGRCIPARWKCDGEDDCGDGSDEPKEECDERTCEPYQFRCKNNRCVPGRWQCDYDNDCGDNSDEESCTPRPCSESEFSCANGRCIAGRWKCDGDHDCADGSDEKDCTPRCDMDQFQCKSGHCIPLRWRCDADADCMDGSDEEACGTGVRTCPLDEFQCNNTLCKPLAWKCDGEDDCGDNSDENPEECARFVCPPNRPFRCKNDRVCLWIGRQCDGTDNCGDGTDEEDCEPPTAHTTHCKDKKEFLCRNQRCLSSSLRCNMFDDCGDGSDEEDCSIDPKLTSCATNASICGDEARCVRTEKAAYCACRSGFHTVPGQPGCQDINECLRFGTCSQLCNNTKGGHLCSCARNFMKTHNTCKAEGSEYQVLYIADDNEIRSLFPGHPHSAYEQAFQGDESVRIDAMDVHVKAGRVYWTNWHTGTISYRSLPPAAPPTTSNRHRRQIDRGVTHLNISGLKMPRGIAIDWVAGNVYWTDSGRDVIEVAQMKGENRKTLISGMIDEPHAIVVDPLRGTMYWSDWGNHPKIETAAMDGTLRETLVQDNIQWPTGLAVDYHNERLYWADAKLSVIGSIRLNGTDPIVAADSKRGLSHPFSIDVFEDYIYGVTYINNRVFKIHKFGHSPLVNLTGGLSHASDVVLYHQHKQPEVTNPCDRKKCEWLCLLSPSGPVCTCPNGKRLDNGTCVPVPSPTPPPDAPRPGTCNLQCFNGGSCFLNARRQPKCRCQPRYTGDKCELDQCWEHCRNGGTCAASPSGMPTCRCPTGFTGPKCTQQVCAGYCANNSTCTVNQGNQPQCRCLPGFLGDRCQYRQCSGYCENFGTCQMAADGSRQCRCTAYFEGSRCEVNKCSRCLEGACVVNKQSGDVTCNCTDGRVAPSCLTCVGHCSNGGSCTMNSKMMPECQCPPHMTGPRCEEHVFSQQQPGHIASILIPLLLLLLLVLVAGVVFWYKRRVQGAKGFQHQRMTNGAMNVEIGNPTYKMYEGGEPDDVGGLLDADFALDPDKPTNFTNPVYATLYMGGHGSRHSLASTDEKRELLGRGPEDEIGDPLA
Chain of UniProt P15328 (P15328 whole entry, looked up): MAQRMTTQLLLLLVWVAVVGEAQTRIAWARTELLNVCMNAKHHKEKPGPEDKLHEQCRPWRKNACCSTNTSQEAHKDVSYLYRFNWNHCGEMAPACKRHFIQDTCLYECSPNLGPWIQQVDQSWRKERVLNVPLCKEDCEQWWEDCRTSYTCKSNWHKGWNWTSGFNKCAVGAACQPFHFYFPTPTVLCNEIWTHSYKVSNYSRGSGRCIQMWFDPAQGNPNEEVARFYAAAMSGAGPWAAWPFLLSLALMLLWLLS
Chain of UniProt O43633 (O43633 whole entry): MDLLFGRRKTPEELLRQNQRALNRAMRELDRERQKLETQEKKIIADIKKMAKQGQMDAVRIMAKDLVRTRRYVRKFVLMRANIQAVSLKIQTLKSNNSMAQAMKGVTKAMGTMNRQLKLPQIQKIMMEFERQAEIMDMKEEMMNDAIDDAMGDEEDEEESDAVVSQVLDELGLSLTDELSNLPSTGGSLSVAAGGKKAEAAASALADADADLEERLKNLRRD

| Target | lysine labeling ratio R10:1 |
| --- | --- |
| CNN2 (lysine site: K30) (UniProt Q99439) | 4.32 |
| UniProt Q14574 (lysine site: K281) | 1.99 (active) |
| ACIN1 (lysine site: K81) (UniProt Q9UKV3) | 3.67 |
| PRDX6 (lysine site: K63) (UniProt P30041) | 2.85 |
| RBMX (lysine site: K86) (UniProt P38159) | 2.06 |
| CCT3 (lysine site: K203) (UniProt P49368) | 4.58 |
| ASPH (lysine site: K110) (UniProt Q12797) | 4.5 |
| ROBO1 (lysine site: K516) (UniProt Q9Y6N7) | 4.56 |
| HNRNPU (lysine site: K592) (UniProt Q00839) | 2.21 |
| SHMT2 (lysine site: K302) (UniProt P34897) | 2.59 |
| CTNNA1 (lysine site: K16) (UniProt P35221) | 3.72 |
| PPL (lysine site: K1151) (UniProt O60437) | 3.53 |
| PDCD6IP (lysine site: K486) (UniProt Q8WUM4) | 0.775 (active) |
| UniProt P62269 (lysine site: K106) | 1.85 (active) |
| KTN1 (lysine site: K543) (UniProt Q86UP2) | 5.74 |
| CHST14 (lysine site: K226) (UniProt Q8NCH0) | 1.36 (active) |
| CCT6A (lysine site: K388) (UniProt P40227) | 1.46 (active) |
| RPS3A (lysine site: K249) (UniProt P61247) | 1.8 (active) |
| ALDOA (lysine site: K13) (UniProt P04075) | 8.82 |
| LAMC1 (lysine site: K1191) (UniProt P11047) | 2.51 |

| Target | lysine labeling ratio R10:1 |
| --- | --- |
| CSE1L (lysine site: K17) (UniProt P55060) | 1.76 (active) |
| ANPEP (lysine site: K923) (UniProt P15144) | 2.33 |
| CHMP2A (lysine site: K64) (UniProt O43633) | 5.72 |
| LRP1 (lysine site: K3988) (UniProt Q07954) | 4.67 |
| FOLR1 (lysine site: K76) (UniProt P15328) | 3.42 |
| LRP1 (lysine site: K646) (UniProt Q07954) | 1.92 (active) |
| EDIL3 (lysine site: K429) (UniProt O43854) | 1.21 (active) |
| SLC3A2 (lysine site: K298) (UniProt P08195) | 6.33 |
| GALNT2 (lysine site: K111) (UniProt Q10471) | 3.04 |
| MET (lysine site: K189) (UniProt P08581) | 3.58 |
| UniProt O60462 (lysine site: K499) | 1.47 (active) |
| UniProt Q15149 (lysine site: K810) | 2.16 |
| TAGLN2 (lysine site: K156) (UniProt P37802) | 1.43 (active) |
| EPHA2 (lysine site: K475) (UniProt P29317) | 2.38 |
| UniProt Q8IWU5 (lysine site: K443) | 1.5 (active) |
| UniProt P25705 (lysine site: K261) | 2.94 |
| PTPRM (lysine site: K375) (UniProt P28827) | 5.3 |
| UniProt P63000 (lysine site: K153) | 2.29 |
| ENO1 (lysine site: K420) (UniProt P06733) | 2.65 |
| UniProt Q15149 (lysine site: K792) | 1.45 (active) |
